PubChem BioAssay AID652197 (Broad Institute, 2013)
Values joined by “and” are separate entries in the source; they are usually repeats but may differ in a detail not shown here. Equal entries are not always repeated. Screen size: about 340,000 compounds; about 500 (0.15%) were called active. What follows is part of a selection rich in actives, with near analogues and random picks from the rest. A number with no mark means an inactive call.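 Rule for the calls: active = mean replicate inhibition of at least 30%, or all replicates individually reaching that 30% level; inactive = mean below 30% and not every replicate reaching it.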

Target: Endoplasmic reticulum aminopeptidase 1 (Homo sapiens) (UniProt Q9NZ08)
Sequence (Q9NZ08 whole entry, looked up): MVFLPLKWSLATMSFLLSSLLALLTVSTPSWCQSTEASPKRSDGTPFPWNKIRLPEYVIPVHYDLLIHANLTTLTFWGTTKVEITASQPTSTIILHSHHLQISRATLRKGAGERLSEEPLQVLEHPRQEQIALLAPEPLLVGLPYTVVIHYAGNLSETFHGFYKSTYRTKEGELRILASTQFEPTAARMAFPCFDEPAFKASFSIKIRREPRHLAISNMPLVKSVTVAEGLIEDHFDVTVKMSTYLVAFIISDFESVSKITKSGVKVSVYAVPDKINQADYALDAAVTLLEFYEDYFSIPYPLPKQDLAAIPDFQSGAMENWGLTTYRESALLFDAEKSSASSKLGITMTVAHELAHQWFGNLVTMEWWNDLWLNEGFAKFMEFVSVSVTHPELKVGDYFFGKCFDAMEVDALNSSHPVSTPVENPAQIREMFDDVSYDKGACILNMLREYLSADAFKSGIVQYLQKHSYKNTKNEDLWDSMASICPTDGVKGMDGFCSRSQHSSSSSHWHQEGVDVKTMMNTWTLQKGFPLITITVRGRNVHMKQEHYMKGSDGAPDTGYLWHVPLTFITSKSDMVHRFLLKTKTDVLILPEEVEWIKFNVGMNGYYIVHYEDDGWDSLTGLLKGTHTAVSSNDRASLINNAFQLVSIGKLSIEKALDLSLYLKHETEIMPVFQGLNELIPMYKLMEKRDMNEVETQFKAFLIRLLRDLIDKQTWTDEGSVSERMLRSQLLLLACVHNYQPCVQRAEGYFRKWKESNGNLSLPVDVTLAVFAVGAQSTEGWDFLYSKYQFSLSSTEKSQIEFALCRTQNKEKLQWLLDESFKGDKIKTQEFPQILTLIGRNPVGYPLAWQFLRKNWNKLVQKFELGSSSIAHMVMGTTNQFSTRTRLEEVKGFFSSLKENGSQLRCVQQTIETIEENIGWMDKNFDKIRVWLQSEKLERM
Assay: inhibition of ERAP1 peptide trimming enzyme – biochemical, single point, plate reader, primary screen (AID 652197);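 note: 0% = neutral control wells and 100% = L-leucinethiol positive control wells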
Conditions: recombinant ERAP1, Leu-AMC fluorescence, 60 min; at 10.7 µM; hits give high values

| Structure (SMILES) | inhibition |
| --- | --- |
| COc1ccc2c3c([nH]c2c1)[C@@H](CO)N(S(C)(=O)=O)CC31CN(CC2CC2)C1 | -2.67% |
| CC(C)NC(=O)N1[C@H](C(=O)N2CCc3ccccc3C2)[C@@H](CO)[C@@H]2Cn3c(cccc3=O)[C@@H]21 | 0.844% |
| O=C(O)C[C@@H]1C[C@@H]2c3cc(NC(=O)NC4CCCC4)ccc3O[C@@H]2[C@H](CO)O1 | 0.604% |
| O=C(C[C@H]1CC[C@H]2[C@@H](COC[C@@H](O)CN2Cc2nccs2)O1)NCc1ccccc1Cl | 0.949% |
| O=C(C[C@@H]1C=C[C@H](NC(=O)Nc2ccccc2F)[C@H](CO)O1)NCc1ccc(F)cc1 | -4.09% |
| COc1ccc2c3c(n(C)c2c1)[C@@H](CO)N(C(=O)Nc1cccc(F)c1)CC31CCN(Cc2nccs2)CC1 | -1.39% |
| COC(=O)C[C@H]1C[C@H]2c3cc(NC(=O)Nc4ccccc4F)ccc3O[C@H]2[C@H](CO)O1 | -1.68% |
| O=C(C[C@H]1C=C[C@H](NC(=O)Nc2cc(F)ccc2F)[C@@H](CO)O1)NCc1ccccn1 | -1.22% |
| O=C(C[C@H]1CC[C@H]2[C@@H](COC[C@@H](O)CN2C(=O)Nc2ccc(C(F)(F)F)cc2)O1)NC1Cc2ccccc2C1 | 3.19% |
| CO[C@@H]1CN(C)C(=O)c2cc(NC(=O)NC3CCCC3)ccc2OC[C@H](C)NC[C@H]1C | 1.04% |
| O=C(Cc1ccccc1)N1C[C@@H]2[C@H](c3ccccc31)[C@@H](CO)N2C(=O)C1CCOCC1 | -0.84% |
| C[C@H]1CN([C@@H](C)CO)C(=O)Cc2cc(NC(=O)Cn3cnnn3)ccc2O[C@H]1CN(C)CC1CC1 | 2.17% |
| Cc1ccc(COC(=O)CN2C(=O)NC3(CCCC3)C2=O)cc1 | -3.32% |
| COc1ccccc1S(=O)(=O)N1C[C@@H]2N[C@H](C1)C2c1ccc(-c2cccc(C)c2)cc1 (some centres not stated) | 4.06% and 6.11% |
| CC(=O)O[C@H]1CC[C@@]2(C)[C@@H](CC[C@@H]3[C@@H]2CC[C@]2(C)[C@@H](C(C)(C)O)C[C@@H]32)C1 | -4.42% |
| O=C1CN(C(=O)CN2C(=O)NC3(CCCCC3)C2=O)c2ccccc2N1 | -1.69% |
| CN(C)C(=O)c1cccc(-c2ccc([C@H]3[C@@H](CO)N4C(=O)CN(C(=O)C5CC5)C[C@@H]34)cc2)c1 | 0.435% |
| CO[C@H]1CN(C)C(=O)c2ccc(NC(=O)c3ccc4c(c3)OCO4)cc2OC[C@@H](C)NC[C@@H]1C | 0.503% |
| C/C=C/c1ccc([C@H]2[C@H](CO)N(C(=O)CN(C)C)C23CN(C(=O)C2CC2)C3)cc1 | -1.65% |
| C[C@@H]1CCCCO[C@@H](CN(C)S(=O)(=O)c2cccs2)[C@H](C)CN([C@H](C)CO)C(=O)c2cc(NC(=O)CCCN(C)C)ccc2O1 | 0.521% |
| CO[C@@H]1CN(C)C(=O)c2ccc(NC(=O)Nc3c(C)noc3C)cc2OC[C@@H](C)N(C(=O)Nc2cccc(Cl)c2)C[C@H]1C | -0.693% |
| C[C@@H]1CN([C@H](C)CO)C(=O)c2cc(NS(=O)(=O)c3cn(C)cn3)ccc2O[C@@H](C)CCCCO[C@H]1CN(C)C | 11.1% |
| C[C@@H]1CCCCO[C@H](CN(C)C)[C@@H](C)CN([C@H](C)CO)C(=O)c2cc(N(C)C)ccc2O1 | -1.68% |

| Structure (SMILES) | inhibition |
| --- | --- |
| O=C(Nc1cc(F)ccc1F)N1C[C@H]2[C@@H](c3ccccc31)[C@@H](CO)N2CC1CCCC1 | -1.13% |
| C[N+](C)(C)CCNC(=O)c1cc[n+](Cc2ccccc2)c(/C=N/O)c1 | 105% (active) |
| Cc1cc2c(nc1C)CCCN2C | 56.4% (active) |
| Cc1ccc2[nH]c(=O)c(CN(C)S(=O)(=O)c3cccc4nonc34)cc2c1 | 0.344% |
| O=C(C1CCC1)N1CC(=O)N2[C@H](C1)[C@@H](c1ccc(-c3ccccc3F)cc1)[C@@H]2CO | -0.661% |
| O=C(CN1C(=O)NC2(CCCCCC2)C1=O)NCc1cccs1 | -3.05% |
| C[C@@H](NC(=O)C[C@H]1C=C[C@@H](NC(=O)CN2CCOCC2)[C@@H](CO)O1)c1ccccc1 | 9% |
| COC(=O)C[C@@H]1CC[C@H]2[C@H](COc3ccc(NC(=O)c4ccccc4F)cc3C(=O)N2C)O1 | 0.852% |
| COc1cccc2c1C(=O)c1c(O)c3c(c(O)c1C2=O)CC(O)(C(C)=NNC(=O)c1ccc(Cl)c(Cl)c1)CC3OC1CC(N)C(O)C(C)O1 (configuration not stated) | 42% (active) |
| COc1ccc(CCn2c(=N)c(C(=O)NCC3CCCO3)cc3c(=O)n4cccc(C)c4nc32)cc1OC (configuration not stated) | 1.75% |
| C[C@@H]1CCCCO[C@H](CN(C)Cc2ccc(C(F)(F)F)cc2)[C@@H](C)CN([C@@H](C)CO)C(=O)c2cc(NC(=O)c3ccncc3)ccc2O1 | -3.82% |
| O=C(C[C@@H]1C=C[C@H](NC(=O)CN2CCOCC2)[C@@H](CO)O1)NCc1cccc(F)c1 | 0.919% |
| CCCC(=O)Nc1ccc2c(c1)OC[C@@H](C)N(CC1CCOCC1)C[C@H](C)[C@H](OC)CN(C)C2=O | 6.53% |
| COc1cccc(S(=O)(=O)N2[C@@H]3CNC[C@H]2C3c2ccc(-c3ccccc3OC)cc2)c1 (some centres not stated) | -1.91% and -0.285% |
| C[C@@H]1CN([C@H](C)CO)C(=O)c2cc(NS(C)(=O)=O)ccc2O[C@H]1CN(C)C(=O)Nc1cccc2ccccc12 | 0.237% |
| C[C@@H]1CN([C@@H](C)CO)C(=O)c2cc(NC(=O)C3CCCCC3)ccc2O[C@@H](C)CCCCO[C@H]1CN(C)C(=O)CCC(F)(F)F | -1.11% |
| CCC(=O)N1CCC2(CC1)CN(S(C)(=O)=O)[C@@H](CO)c1c2c2ccc(OC)cc2n1C | -0.517% |
| CC(=O)N1Cc2cc(C(=O)NCc3cc(F)cc(F)c3)nc(-c3cccc(C4=CCCC4)c3)c2[C@@H]1CCO | 3.25% |
| O=C(NCC1CC1)[C@@H]1[C@@H](CO)[C@@H]2Cn3c(ccc(C4=CCCC4)c3=O)[C@H]1N2CCC(F)(F)F | 6.29% |
| O=C(Nc1ccccc1F)N1CC(=O)N2[C@H](C1)[C@@H](c1ccc(C#CC3CC3)cc1)[C@@H]2CO | -0.691% |
| CCCc1cn(CC[C@@H]2CC[C@H](NS(=O)(=O)c3ccccc3Cl)[C@H](CO)O2)nn1 | 4.02% |
| C[C@H]1CN([C@@H](C)CO)C(=O)c2cc(NC(=O)Cn3cnnn3)ccc2O[C@H]1CN(C)S(C)(=O)=O | -0.7% |
| COc1ccc(CC(=O)NCc2nnc(SCC(=O)Nc3nccs3)n2C)cc1 | 1.32% |

| Structure (SMILES) | inhibition |
| --- | --- |
| CN1C(=O)c2cc(NC(=O)C3CC3)ccc2OC[C@H]2O[C@H](CC(=O)O)CC[C@H]21 | -5.19% |
| O=C(Nc1ccccc1F)N1CC(=O)N2[C@@H](CO)[C@H](c3ccc(C#CC4CCCC4)cc3)[C@@H]2C1 | -1.61% |
| O=C(O)CSc1ccc(S(=O)(=O)N2CCCC2)cn1 | 0.672% |
| O=C(OCC(=O)c1c[nH]c2ccccc12)c1cccc(O)c1 | -0.958% |
| COc1ccc(NC(=O)N(C)C[C@H]2Oc3ccc(N(C)C)cc3C(=O)N([C@@H](C)CO)C[C@H]2C)cc1 | 3.18% |
| O=S(=O)(c1ccc(F)cc1)N1CC[C@@H]2[C@@H](CO)Nc3ccc(-c4ccccc4F)cc3[C@@H]21 | 1% |
| Cn1c(=O)[nH]c(=O)c2c1[nH]c(=S)n2Cc1ccccc1 | 30.6% (active) |
| C/C=C/c1ccc([C@H]2[C@@H](CO)N(C(=O)CN(C)C)C23CN(C(=O)C2CCCC2)C3)cc1 | -0.32% |
| CN1CCCCC(NC(=O)C(C)(C)C)C1=O (configuration not stated) | -3.81% |
| O=C(c1ccc(F)cc1)N1CC(=O)N2[C@@H](CO)[C@@H](c3ccc(C#Cc4ccc(F)cc4)cc3)[C@@H]2C1 | -1.04% |
| O=C(Nc1ccccc1F)N1CC(=O)N2[C@H](CO)[C@H](c3ccc(C#CC4CC4)cc3)[C@@H]2C1 | -1.09% |
| CC(=O)N(C)C[C@H]1[C@H](c2ccc(C3=CCCCC3)cc2)[C@H](CO)N1CC1CC1 | 2.34% |
| CN(C)C(=O)C[C@H]1C[C@H]2c3cc(NC(=O)Nc4ccc(C(F)(F)F)cc4)ccc3O[C@H]2[C@@H](CO)O1 | -0.814% |
| Cc1nnc(Sc2nc3c(c(=O)[nH]c(=O)n3C)n2Cc2ccccc2)s1 | -0.766% |
| COc1ccc(CN(C)C[C@H]2OCCCC[C@H](C)Oc3ccc(NS(=O)(=O)c4ccc(C)cc4)cc3C(=O)N([C@@H](C)CO)C[C@H]2C)cc1 | 0.631% |
| COc1ccc(NC(=O)N2CC(=O)N3[C@H](CO)[C@@H](c4ccc(-c5ccc(C)cc5)cc4)[C@H]3C2)cc1 | 1.13% |
| CCCNC(=O)Nc1ccc2c(c1)OC[C@H](C)N(C(=O)C1CCC1)C[C@H](C)[C@@H](OC)CN(C)C2=O | 2.58% |
| CCC(CC)NC(=O)/C=C/c1cccc([N+](=O)[O-])c1 | 4.03% |
| CC(=O)NC[C@H]1[C@@H](c2ccc(C#CC(C)C)cc2)[C@@H](CO)N1Cc1ccccn1 | 3.95% |
| COc1ccc(C(=O)NCc2nnc(SCCOc3ccccc3)n2C)cc1 | 31.3% (active) |
| Cc1nc(N2[C@H](CO)[C@H](c3ccccc3)[C@H]2CNCC2CCC2)sc1C | 2.07% |
